In the library only some 2.2% were active in any assay of this set; here they are far more common.
EWS-Fli inh: EWS/Fli-driven NR0B1 reporter inhibitors, primary screen, A673 cells, NR0B1 luciferase, luminescence, MLPCN library | viability-normalised | inhibition, % at 12.6 µM | 0.67% of 350,000 active | AID 651661, 2012;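 active means mean inhibition of at least 50% after viability correction, with every replicate also passing that limit; inconclusive means mean reaches 50% but only one of two replicates passes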;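 further: firefly luciferase signal divided by Alamar Blue viability fluorescence both relative to DMSO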
Shn3 3UTR inh: reduction of Shn3 3'UTR firefly luciferase signal, primary screen, Schnurri-3 inhibitor project, cell-based, Clone20 osteoblasts, set 2 | Clone20 osteoblast Shn3 3'UTR firefly luciferase, 24 h | inhibition, % at 12.5 µM | 0.52% of 360,000 active;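 active means mean inhibition of at least 75% with every replicate also reaching 75%; inconclusive means mean inhibition at least 75% but some replicate below; inactive means mean inhibition below 75%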;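 further: 0% = median of neutral control wells and 100% = pilot-screen positive control compound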
LGR2 antag: inhibitors of bursicon-induced LGR2 CRE-luciferase signal, primary screen, cell-based, HEK293, CRE-luciferase reporter, bursicon stimulation; 0.35% of 380,000 active; Drosophila bursicon receptor LGR2 (rickets); AID 720647, 2013; bursicon-stimulated, 4 h; inhibition, % at 9.99 µM;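 active means drop in luminescence signal, shown as inhibition above about 50% in the replicate tests, limit read from the data, passing the limit was not always enough; inconclusive means probably only some replicates passing the limit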;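 further: agonist challenge used bursicon conditioned medium at about half maximal strength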
LMP1 NFkB inh: EBV LMP1-driven NF-kappaB luciferase reporter inhibitors, primary screen, cell-based, luminescence, single point; inhibition, % at 12.5 µM; LMP1-induced NF-kappaB luciferase reporter cells; 0.69% of 350,000 active; in the data active means inhibition above about 41%; inconclusive means no clear call, values can overlap the other calls;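 further: 0% = neutral control wells and 100% = reference inhibitor control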
PAX8 inh HTS: inhibitors of PAX8-driven TPO luciferase reporter, primary screen, RMG-I cells, single concentration; SteadyGlo, 24 h; AID 652154, 2013; 1.2% of 360,000 active; inhibition, % at 12.6 µM;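 active means mean replicate inhibition at least 60% with every replicate also reaching 60%; inconclusive means only one of the two criteria is met; inactive means mean below 60% and not all replicates reaching 60%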;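 further: luciferase light reporting Pax8 driven TPO promoter activity; plate controls were median of neutral control wells for no effect and mitoxantrone controls for full effect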
TRPM1 prom inh: inhibitors of MITF-dependent TRPM1 promoter reporter, primary screen, cell-based, SK-MEL-5, single point, luciferase; SK-MEL-5 TRPM1 promoter luciferase, 24 h; inhibition, % at 12.5 µM; 0.83% of 330,000 active;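 active means mean inhibition across replicates of 60% or more, whatever share of single replicates reaches that level; inconclusive means some that reach 60%, reason not given; inactive means mean inhibition across replicates below 60%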
An asterisk follows results filed as active; ? = inconclusive; . = no result shown.

SMILES | EWS-Fli inh | Shn3 3UTR inh | LGR2 antag | LMP1 NFkB inh | PAX8 inh HTS | TRPM1 prom inh
Cc1ccc(C(C)C)c(OCc2ccc(C(=O)N/N=C/c3cccc(O)c3O)cc2)c1 | 30 | 94* | -82 | 24 | 57 | 83*
Cc1ccc(S(=O)(=O)NC[C@H]2CC[C@H]3[C@H](CN3Cc3cc(-c4ccccc4)on3)O2)cc1 | -6 | . | . | . | . | .
C[C@@H]1CCCCO[C@H](CN(C)C(=O)CCC(F)(F)F)[C@H](C)CN([C@@H](C)CO)C(=O)c2cc(NC(=O)c3ccncc3)ccc2O1 | . | . | 0 | . | . | .
Cc1cc(N2CCCCC2)nc(NCc2ccccc2)n1 | . | 88* | . | 7 | 28 | 43
Cc1ccc(S(=O)(=O)Nc2ccc3c(c2)C(=O)N([C@H](C)CO)C[C@@H](C)[C@@H](CN(C)Cc2ccccc2)O3)cc1 | . | . | -21 | . | 11 | .
CN1C(=O)c2cc(NC(=O)c3cnccn3)ccc2OC[C@@H]2O[C@H](CC(=O)NCC3CC3)CC[C@@H]21 | -3 | . | 17 | . | -21 | .
CO[C@H]1CN(C)C(=O)c2cc(NC(C)=O)ccc2OC[C@H](C)N(CC2CCCCC2)C[C@@H]1C | 2 | . | -2 | . | -7 | .
COc1ccc(C(=O)N/C(=C\c2cn(C)c3ccccc23)C(=O)OCC(C)C)cc1 | 12 | 19 | -15 | -13 | 70* | -3
CN(C)CCCNc1cc(O)c2ncccc2c1 | -7 | -5 | 97* | -4 | 5 | 55
CCCC#Cc1cnc2c(c1)C(=O)N([C@@H](C)CO)C[C@H](C)[C@@H](CN(C)S(=O)(=O)c1ccccc1)O2 | -22 | . | 15 | . | . | .
COc1ccc(OC)c(NC(=O)CSc2ncnc3c2cnn3-c2ccccc2Cl)c1 | . | 89* | . | 26 | . | 29
COCC(=O)Nc1ccc2c(c1)C(=O)N(C)C[C@H](OC)[C@@H](C)CN(Cc1ccncc1)[C@@H](C)CO2 | 16 | . | 2 | . | -1 | .
CCCNC(=O)COC(=O)/C=C/c1ccc2c(c1)OCO2 | 3 | -14 | -11 | -1 | 69* | -1
COC(=O)C[C@H]1C[C@@H]2c3cc(NC(=O)Nc4ccc(OC)cc4)ccc3O[C@@H]2[C@@H](CO)O1 | 5 | . | 23 | . | -7 | .
COc1ccc(-c2nc3ccccc3n2Cc2ccccc2)cc1 | . | 3 | -2 | 1 | . | -8
CCCCC(=O)NC(c1ccc(N(C)C)cc1)c1ccc2cccnc2c1O (configuration not stated) | 42 | 93* | 12 | 34 | 86* | 61*
C[C@@H]1CN([C@@H](C)CO)C(=O)c2cc(NC(=O)Cn3cnnn3)ccc2O[C@H]1CN(C)Cc1ccc(Cl)c(Cl)c1 | 63* | . | -4 | . | -13 | .
COc1ccc(S(=O)(=O)N(C)C[C@H]2OCCCC[C@@H](C)Oc3ccc(NC(=O)Nc4ccc(C(F)(F)F)cc4)cc3C(=O)N([C@@H](C)CO)C[C@@H]2C)cc1 | 63* | . | 8 | . | 55 | .
O=C(COC(=O)CCN1C(=O)/C(=C\C=C\c2ccccc2)SC1=S)Nc1ccc(Br)cc1 | 40 | 9 | -7 | 13 | -15 | 64*
Cn1c(C=O)c(C#CC(C)(C)O)c2ccccc21 | 2 | -13 | -1 | 0 | 74* | 18
COc1ccccc1/C=N/NC(=O)C(=O)Nc1ccccc1OC(F)(F)C(F)F | 4 | -1 | 2 | -4 | 40 | -7
CCC(C(=O)Nc1cc(C(=O)Nc2cc(C)ccn2)ccc1Cl)c1ccccc1 (configuration not stated) | -4 | 22 | -10 | 3 | 69* | -3
Cc1nc([N+](=O)[O-])c(Sc2nc3ccccc3n2C)n1Cc1ccccc1 | . | 0 | 20 | -1 | 45 | 63*
CO[C@H]1CN(C)C(=O)c2ccc(NC(=O)Nc3ccc(Cl)c(Cl)c3)cc2OC[C@H](C)NC[C@@H]1C | 69* | . | 22 | . | 30 | .

Screening results deposited in PubChem by Broad Institute.
